Drawing on ChEMBL document CHEMBL1961873, “Compounds: GSK PKIS; Assays: Nanosyn kinase panel” (2012), this text covers inhibition for 14 compounds.

The target of assay [1] is Glycogen synthase kinase-3 beta (Homo sapiens) (UniProt P49841). Conditions: at 1 µM.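 Further: reported values are mean percent inhibition of GSK3B.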
In assay [2] the target is Homeodomain-interacting protein kinase 1 (Homo sapiens) (UniProt Q86Z02). To be noted: at 0.1 µM.
The target is the same in assay [3]. To be noted: at 1 µM.
In assay [4] the target is T1, Homeodomain-interacting protein kinase 4 (Homo sapiens) (UniProt Q8NE63).
T1 sequence (whole entry): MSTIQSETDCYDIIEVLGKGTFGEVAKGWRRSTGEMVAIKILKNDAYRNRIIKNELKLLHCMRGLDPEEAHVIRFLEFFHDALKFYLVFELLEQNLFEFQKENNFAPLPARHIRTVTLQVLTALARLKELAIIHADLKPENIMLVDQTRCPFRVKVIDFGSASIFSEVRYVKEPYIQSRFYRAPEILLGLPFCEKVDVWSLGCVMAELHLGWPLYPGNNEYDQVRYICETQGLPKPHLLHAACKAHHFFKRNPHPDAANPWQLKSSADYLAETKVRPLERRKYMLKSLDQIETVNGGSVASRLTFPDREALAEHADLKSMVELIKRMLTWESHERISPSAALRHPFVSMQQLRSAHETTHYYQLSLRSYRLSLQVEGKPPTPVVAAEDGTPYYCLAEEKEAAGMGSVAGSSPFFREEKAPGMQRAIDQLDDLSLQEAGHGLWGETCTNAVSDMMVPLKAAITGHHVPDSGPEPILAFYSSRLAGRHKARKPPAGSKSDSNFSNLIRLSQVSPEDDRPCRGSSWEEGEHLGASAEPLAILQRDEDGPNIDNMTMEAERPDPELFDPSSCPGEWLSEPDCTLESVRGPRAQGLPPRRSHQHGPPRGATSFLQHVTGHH
To be noted: at 0.1 µM.

Assay [5] has as its target T1, Homeodomain-interacting protein kinase 4 (Homo sapiens). To be noted: at 1 µM.
For assay [6], the target named is Mitogen-activated protein kinase 9 (Homo sapiens) (UniProt P45984). To be noted: at 0.1 µM.
For assay [7] the target is unchanged. Conditions: at 1 µM.
Assay [8] has as its target Mitogen-activated protein kinase 1 (Homo sapiens) (UniProt P28482). To be noted: at 0.1 µM.
For assay [9] the target is unchanged. To be noted: at 1 µM.
The target of assay [10] is Mitogen-activated protein kinase 3 (Homo sapiens) (UniProt P27361). Conditions: at 0.1 µM.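 Further: each value is a mean inhibition figure.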

The term inhibition denotes the change of the read-out against control, counted positive when it falls.

Mitogen-activated protein kinase 9 (Homo sapiens), sequence (P45984 whole entry, looked up): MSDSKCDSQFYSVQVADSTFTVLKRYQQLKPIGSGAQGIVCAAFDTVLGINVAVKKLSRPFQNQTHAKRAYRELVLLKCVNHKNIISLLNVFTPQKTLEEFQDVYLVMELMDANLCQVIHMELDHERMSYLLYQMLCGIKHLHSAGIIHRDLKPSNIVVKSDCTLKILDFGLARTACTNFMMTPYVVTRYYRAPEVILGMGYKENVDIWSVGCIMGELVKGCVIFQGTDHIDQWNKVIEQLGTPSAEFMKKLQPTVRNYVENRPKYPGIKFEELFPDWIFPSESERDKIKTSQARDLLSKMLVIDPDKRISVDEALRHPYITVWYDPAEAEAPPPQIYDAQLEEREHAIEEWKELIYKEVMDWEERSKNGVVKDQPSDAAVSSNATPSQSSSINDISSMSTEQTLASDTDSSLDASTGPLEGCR
Mitogen-activated protein kinase 3 (Homo sapiens), sequence (P27361 whole entry): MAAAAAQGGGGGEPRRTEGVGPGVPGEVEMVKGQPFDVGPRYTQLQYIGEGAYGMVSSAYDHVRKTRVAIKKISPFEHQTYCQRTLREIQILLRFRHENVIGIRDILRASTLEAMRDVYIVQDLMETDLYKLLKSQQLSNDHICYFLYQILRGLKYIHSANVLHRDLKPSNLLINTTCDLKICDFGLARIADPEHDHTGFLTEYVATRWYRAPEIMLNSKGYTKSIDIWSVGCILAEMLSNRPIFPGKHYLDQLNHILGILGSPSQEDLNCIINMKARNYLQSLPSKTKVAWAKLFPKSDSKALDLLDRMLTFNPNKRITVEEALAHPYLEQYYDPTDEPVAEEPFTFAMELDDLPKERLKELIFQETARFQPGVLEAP
Homeodomain-interacting protein kinase 1 (Homo sapiens), sequence (Q86Z02 whole entry, looked up): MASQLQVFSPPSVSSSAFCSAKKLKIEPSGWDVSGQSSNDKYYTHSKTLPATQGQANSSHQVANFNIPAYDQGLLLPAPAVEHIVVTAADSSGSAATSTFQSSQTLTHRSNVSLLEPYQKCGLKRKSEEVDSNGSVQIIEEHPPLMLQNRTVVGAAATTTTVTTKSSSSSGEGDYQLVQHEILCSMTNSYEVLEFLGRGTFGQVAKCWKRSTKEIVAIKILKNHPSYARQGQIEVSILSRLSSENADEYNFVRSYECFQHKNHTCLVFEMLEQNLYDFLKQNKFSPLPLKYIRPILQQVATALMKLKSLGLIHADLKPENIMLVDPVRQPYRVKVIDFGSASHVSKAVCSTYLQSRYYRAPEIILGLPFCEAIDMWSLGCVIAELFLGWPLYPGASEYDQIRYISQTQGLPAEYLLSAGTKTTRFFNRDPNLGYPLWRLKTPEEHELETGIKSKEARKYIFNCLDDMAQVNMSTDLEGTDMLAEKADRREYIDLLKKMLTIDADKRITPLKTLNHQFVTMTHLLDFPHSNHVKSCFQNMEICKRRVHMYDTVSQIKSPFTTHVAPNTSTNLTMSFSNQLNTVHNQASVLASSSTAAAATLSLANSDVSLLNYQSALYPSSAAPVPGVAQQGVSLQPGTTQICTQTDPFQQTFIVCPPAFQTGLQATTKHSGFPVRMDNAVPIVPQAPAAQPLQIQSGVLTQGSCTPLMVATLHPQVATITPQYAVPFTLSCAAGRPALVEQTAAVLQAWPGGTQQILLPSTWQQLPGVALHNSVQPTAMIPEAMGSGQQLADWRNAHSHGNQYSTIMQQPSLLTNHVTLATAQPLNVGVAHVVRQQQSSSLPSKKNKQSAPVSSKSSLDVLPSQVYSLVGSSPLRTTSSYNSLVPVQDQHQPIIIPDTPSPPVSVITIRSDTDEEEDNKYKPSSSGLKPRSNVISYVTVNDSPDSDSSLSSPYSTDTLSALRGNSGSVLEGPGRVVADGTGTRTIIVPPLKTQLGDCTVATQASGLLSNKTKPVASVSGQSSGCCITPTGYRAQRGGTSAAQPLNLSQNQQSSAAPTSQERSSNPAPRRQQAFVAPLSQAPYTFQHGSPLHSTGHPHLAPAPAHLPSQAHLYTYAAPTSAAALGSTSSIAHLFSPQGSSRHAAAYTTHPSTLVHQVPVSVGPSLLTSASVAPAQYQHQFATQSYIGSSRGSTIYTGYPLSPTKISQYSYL
Mitogen-activated protein kinase 1 (Homo sapiens), sequence (P28482 whole entry): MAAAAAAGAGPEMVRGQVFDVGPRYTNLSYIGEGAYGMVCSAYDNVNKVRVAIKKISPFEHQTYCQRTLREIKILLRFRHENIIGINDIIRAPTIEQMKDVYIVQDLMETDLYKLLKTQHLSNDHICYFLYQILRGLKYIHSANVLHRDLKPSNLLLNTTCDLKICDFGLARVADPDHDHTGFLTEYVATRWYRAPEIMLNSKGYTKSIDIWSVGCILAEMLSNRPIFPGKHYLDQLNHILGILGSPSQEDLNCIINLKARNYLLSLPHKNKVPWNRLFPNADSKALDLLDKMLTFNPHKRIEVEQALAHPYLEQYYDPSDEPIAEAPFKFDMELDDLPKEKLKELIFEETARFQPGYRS
Glycogen synthase kinase-3 beta (Homo sapiens), sequence (P49841 whole entry, looked up): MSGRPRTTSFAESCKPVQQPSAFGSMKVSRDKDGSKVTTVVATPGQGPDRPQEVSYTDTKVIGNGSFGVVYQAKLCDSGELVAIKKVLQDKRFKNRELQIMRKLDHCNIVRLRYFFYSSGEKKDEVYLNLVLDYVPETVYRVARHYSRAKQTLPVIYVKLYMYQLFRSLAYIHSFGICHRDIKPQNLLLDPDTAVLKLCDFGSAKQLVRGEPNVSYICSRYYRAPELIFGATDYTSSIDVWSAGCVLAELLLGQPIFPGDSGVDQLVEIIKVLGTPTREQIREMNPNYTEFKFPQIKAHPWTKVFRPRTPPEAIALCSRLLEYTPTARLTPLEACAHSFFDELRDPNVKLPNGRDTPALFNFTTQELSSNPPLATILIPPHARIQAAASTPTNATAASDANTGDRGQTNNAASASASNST

On to `Cc1cc(O)cc(C)c1/C=C/c1cncc(C(=O)N(C)C)c1`, for which the inhibition in [1] was 9.44%; in assay [2], 0.32%; in [3], 4.88%; in [4], 4.28%; in assay [5] it was 7.94%; in assay [6] it was -0.29%. For the same compound, the inhibition in [7] was determined as 2.38%; in assay [8], 2.76%; in assay [9], 2.51%; in assay [10], 3.48%.
With `Cc1ccc2c(-c3ccnc(Nc4cccc(C(F)(F)F)c4)n3)c(-c3ccccc3)nn2n1`, the inhibition worked out at 76% in assay [1]; 0.33% in assay [2]; 3.87% in [3]; 1.36% in [4]; 13.5% in assay [5]; 30.1% in assay [6]. Further, the inhibition came out at 82.2% in assay [7], 6.13% in assay [8], 9.3% in assay [9] and 5.72% in assay [10].
As to `CN(C)C(=O)O[C@@H]1CN[C@@H](C#Cc2cc3ncnc(Nc4ccc(OCc5cccc(F)c5)c(Cl)c4)c3s2)C1`, the inhibition is 7.41% in [1]; -3.67% in assay [2]; -3.81% in assay [3]; -1.55% in assay [4]; 0.99% in [5]; 3.81% in [6]. In addition, the inhibition was 4.77% in [7], -1.16% in [8], 1.96% in assay [9] and 3.17% in assay [10].
For the compound `COc1cccc(-n2ncc3c(N/N=C/c4ccc(S(C)(=O)=O)cc4)ncnc32)c1`, the inhibition in assay [1] was determined as 79%; in assay [2], 21.4%; in [3], 64.3%; in assay [4], 18.3%; in [5] it was 60.6%; in [6], 1.92%. The inhibition amounted to 4.9% in assay [7], 1.63% in assay [8], 1.93% in assay [9] and 2.27% in assay [10].
Turning to `CN(C)C(=O)O[C@H]1CN[C@H](C#Cc2cc3ncnc(Nc4ccc(OCc5cccc(F)c5)c(Cl)c4)c3s2)C1`, the inhibition in [1] is 4.1%; in assay [2] it was -0.07%; in [3], 0.31%; in assay [4], 0.17%; in [5], 1.29%; in assay [6], 2.26%. For the same compound, the inhibition in assay [7] is 6.8%; in [8], -0.55%; in assay [9] it was 2.89%; in [10], 1.44%.
As for `OCc1ccc(-c2nc(-c3ccccn3)c(-c3ccc4c(c3)OCO4)[nH]2)cc1`, the inhibition in assay [1] is 3.44%; in [2], 0.23%; in [3], 4.92%; in [4], 1.72%; in assay [5] it was 0.79%; in assay [6], 2.15%. Also, the inhibition in assay [7] was determined as 5.14%; in assay [8] it was 5.49%; in assay [9] it was 3.7%; in assay [10] it was 3.56%.
Regarding `Nc1ccc(C#Cc2cncnc2Nc2ccc(OCc3cccc(F)c3)c(Cl)c2)cc1`, the inhibition in [1] is 0.21%; in assay [2], -0.22%; in [3], 0.93%; in assay [4], 0.09%; in assay [5], 0.28%; in assay [6], 1.88%. In addition, the inhibition turned out to be 1.2% in assay [7], 4.25% in assay [8], 3.67% in assay [9] and 3.61% in [10].
With `CC(C)c1ccc2c(c1)NC(=O)/C2=N/Nc1ccc(S(N)(=O)=O)cc1`, the inhibition in [1] is 16.8%; in assay [2], -1.88%; in assay [3] it was 4.72%; in assay [4], 0.27%; in assay [5], 1.57%; in assay [6] it was 0.14%. For the same compound, the inhibition in [7] came out at 0.34%; in [8] it was 2.02%; in assay [9], 0.4%; in assay [10], 1.56%.
As to `NS(=O)(=O)c1ccc(Nc2cc(-c3cccc(O)c3)n[nH]2)cc1`, the inhibition in assay [1] is 5.21%; in [2], -1.93%; in [3] it was 2.36%; in [4], 0.59%; in assay [5] it was 3.33%; in assay [6] it was 5.37%. Further, the inhibition amounted to 6.35% in assay [7], 5.89% in assay [8], 4.96% in [9] and 4.41% in [10].
Regarding `C[C@@H](Oc1cc(-n2cnc3ccc(OC[C@@H](O)CO)cc32)sc1C(N)=O)c1ccccc1Cl`, the inhibition in assay [1] was 4.23%; in assay [2] it was -0.81%; in [3], 4.78%; in assay [4], 1.18%; in [5], 9.28%; in assay [6], -0.38%. Also, the inhibition is -0.96% in assay [7], -3.13% in assay [8], -1.64% in assay [9] and -0.87% in assay [10].
Consider `[O-][S+]1CCN(Cc2ccc(-c3ccc4ncnc(Nc5ccc(OCc6ccccc6)c(Cl)c5)c4c3)o2)CC1`, for which the inhibition was 1.33% in [1]; -1.84% in assay [2]; 0.05% in assay [3]; 0.81% in assay [4]; 2.27% in assay [5]; -0.11% in assay [6]. Further, the inhibition in assay [7] was 2.26%; in [8], 3.15%; in assay [9], 4.09%; in [10] it was 1.32%.
For the compound `COc1ccc(-c2nn3ncccc3c2-c2ccnc(Nc3cccc(C(F)(F)F)c3)n2)cc1`, the inhibition in assay [1] was 3.78%; in [2] it was 0.13%; in assay [3], -1.85%; in [4] it was 0.75%; in assay [5], 1.33%; in assay [6], 3.29%. Also, the inhibition turned out to be 8.16% in assay [7], 6.52% in [8], 5.12% in assay [9] and 0.87% in assay [10].
`COc1cccc(-n2ncc3c(N/N=C/c4ccc(C)cc4)ncnc32)c1`: the inhibition in [1] worked out at 47%; in assay [2], 1.58%; in [3], 13.3%; in assay [4], 3.16%; in assay [5], 11.4%; in assay [6], 8.36%. The inhibition in [7] was found to be 11.6%; in assay [8], 6.17%; in [9], 7.67%; in assay [10], 4.71%.
With `COC(=O)c1ccc2c(c1)C(=Cc1cc(Br)c(O)c(Br)c1)C(=O)N2`, the inhibition was 44.2% in assay [1]; 10.2% in assay [2]; 60.8% in assay [3]; 4.27% in [4]; 35% in [5]; 4.88% in assay [6]. The inhibition in assay [7] was 11%; in [8], 3.12%; in [9], 6.19%; in assay [10], 4.78%.
